Reference: the supplement of paper PMC10037445
The full ranking holds about 2,900 compounds; the median of “NF-kB SEAP reporter activity, fold change vs agonist alone” is about 0.99, and the highest 2% start at about 2.6. The entries come from a sample that favours the highest values as a whole.

Assays:
[1] = system: RAW-Dual; assay: NF-kB SEAP reporter activity, fold change vs agonist alone; cytotoxicity flag (confluency mask): not cytotoxic; higher = enhanced NF-kB activity
Summary of the method: (§1)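 RAW-Dual macrophages were seeded in DMEM at 50,000 cells/well in 384-well plates, given 50 nL of library stock by pin tool, and given a PRR agonist 1 h later. Plates were held at 37 °C, 5% CO2 for 20 hours, after which supernatant was read for IRF by QuantiLuc luminescence and for NF-κB by QuantiBlue absorbance at 620 nm. Reporter activity is expressed as fold change over wells that received agonist alone. A well was called cytotoxic when IncuCyte confluency fell below 70% of agonist controls in both mask sets.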

[2] = system: RAW-Dual; assay: NF-kB SEAP reporter activity, fold change vs agonist alone; higher = enhanced NF-kB activity; settings: cytotoxicity flag (confluency mask): not cytotoxic
Summary of the method: as §1

[3] = agonist: ODN 1826 (TLR9) 0.5 ug/mL
[4] = agonist: Pam2CSK4 (TLR2/6) 0.1 ug/mL
[5] = agonist: Pam3CSK4 (TLR2/1) 0.1 ug/mL
[6] = library stock concentration (final ~1000-fold dilution): 10 mM, agonist: Imiquimod (TLR7) […]
[7] = library stock concentration (final ~1000-fold dilution): 10 mM, agonist: MPLA (TLR4) […]

COc1ccc2cccc(CCNC(C)=O)c2c1 (library stock concentration (final ~1000-fold dilution): 10 mM)
NF-kB SEAP reporter activity ([1]; agonist: LPS (TLR4) 0.1 ug/mL): 1.33 | NF-kB SEAP reporter activity [1, 3]: 1.09 | NF-kB SEAP reporter activity [1, 4]: 1.03 | NF-kB SEAP reporter activity [1, 5]: 1.19

COc1ccc2cccc(CCNC(C)=O)c2c1
NF-kB SEAP reporter activity [2, 6]: 0.972 | NF-kB SEAP reporter activity [2, 7]: 0.963

CCOc1ccc(Cc2cc(C34OCC(CO)(O3)C(O)C(O)C4O)ccc2Cl)cc1 (configuration not stated) (library stock concentration (final ~1000-fold dilution): 10 mM)
NF-kB SEAP reporter activity ([1]; agonist: LPS (TLR4) 0.1 ug/mL): 0.975 | NF-kB SEAP reporter activity [1, 3]: 1.1 | NF-kB SEAP reporter activity [1, 4]: 1.13 | NF-kB SEAP reporter activity [1, 5]: 0.829

Cc1ccc([N+](=O)[O-])cc1S(=O)(=O)N(C)C
NF-kB SEAP reporter activity [2, 6]: 0.951 | NF-kB SEAP reporter activity [2, 7]: 1.14

COc1ccc(CCN(C)CCCC(C#N)(c2ccc(OC)c(OC)c2)C(C)C)cc1OC.Cl (configuration not stated) (library stock concentration (final ~1000-fold dilution): 10 mM)
NF-kB SEAP reporter activity ([1]; agonist: LPS (TLR4) 0.1 ug/mL): 1.06 | NF-kB SEAP reporter activity [1, 3]: 0.89 | NF-kB SEAP reporter activity [1, 4]: 0.949 | NF-kB SEAP reporter activity [1, 5]: 1.04

O=S(=O)(NCCSSCCNS(=O)(=O)c1cc(Cl)ccc1Cl)c1cc(Cl)ccc1Cl
NF-kB SEAP reporter activity [2, 6]: 1.13 | NF-kB SEAP reporter activity [2, 7]: 1.03

Cc1cc([N+](=O)[O-])ccc1NS(=O)(=O)c1cc(Cl)ccc1Cl
NF-kB SEAP reporter activity [2, 6]: 1.01 | NF-kB SEAP reporter activity [2, 7]: 1.41

Cc1ccc([N+](=O)[O-])cc1S(=O)(=O)N(C)C (library stock concentration (final ~1000-fold dilution): 10 mM)
NF-kB SEAP reporter activity ([1]; agonist: LPS (TLR4) 0.1 ug/mL): 1.07 | NF-kB SEAP reporter activity [1, 3]: 0.867 | NF-kB SEAP reporter activity [1, 4]: 0.994 | NF-kB SEAP reporter activity [1, 5]: 1.36

CN1CC(=O)N2C(Cc3c([nH]c4ccccc34)C2c2ccc3c(c2)OCO3)C1=O (configuration not stated) (library stock concentration (final ~1000-fold dilution): 10 mM)
NF-kB SEAP reporter activity ([1]; agonist: LPS (TLR4) 0.1 ug/mL): 1.17 | NF-kB SEAP reporter activity [1, 3]: 1.18 | NF-kB SEAP reporter activity [1, 4]: 1.13 | NF-kB SEAP reporter activity [1, 5]: 1.11

Cc1cc([N+](=O)[O-])ccc1NS(=O)(=O)c1cc(Cl)ccc1Cl (library stock concentration (final ~1000-fold dilution): 10 mM)
NF-kB SEAP reporter activity ([1]; agonist: LPS (TLR4) 0.1 ug/mL): 3.09 | NF-kB SEAP reporter activity [1, 3]: 0.67 | NF-kB SEAP reporter activity [1, 4]: 0.323 | NF-kB SEAP reporter activity [1, 5]: 0.349

CN1CC(=O)N2C(Cc3c([nH]c4ccccc34)C2c2ccc3c(c2)OCO3)C1=O (configuration not stated)
NF-kB SEAP reporter activity [2, 6]: 0.955 | NF-kB SEAP reporter activity [2, 7]: 0.984

COc1ccc(CCN(C)CCCC(C#N)(c2ccc(OC)c(OC)c2)C(C)C)cc1OC.Cl (configuration not stated)
NF-kB SEAP reporter activity [2, 6]: 0.98 | NF-kB SEAP reporter activity [2, 7]: 1.03

COC(C)Cn1c(=O)n(C)c2cnc3ccc(-c4cncc(C(C)(C)O)c4)cc3c21 (configuration not stated)
NF-kB SEAP reporter activity [2, 6]: 0.865 | NF-kB SEAP reporter activity [2, 7]: 1.85

O=S(=O)(NCCSSCCNS(=O)(=O)c1cc(Cl)ccc1Cl)c1cc(Cl)ccc1Cl (library stock concentration (final ~1000-fold dilution): 10 mM)
NF-kB SEAP reporter activity ([1]; agonist: LPS (TLR4) 0.1 ug/mL): 0.705 | NF-kB SEAP reporter activity [1, 3]: 0.705 | NF-kB SEAP reporter activity [1, 4]: 0.573 | NF-kB SEAP reporter activity [1, 5]: 0.312

CCOc1ccc(Cc2cc(C34OCC(CO)(O3)C(O)C(O)C4O)ccc2Cl)cc1 (configuration not stated)
NF-kB SEAP reporter activity [2, 7]: 1.09

COC(C)Cn1c(=O)n(C)c2cnc3ccc(-c4cncc(C(C)(C)O)c4)cc3c21 (configuration not stated) (library stock concentration (final ~1000-fold dilution): 10 mM)
NF-kB SEAP reporter activity ([1]; agonist: LPS (TLR4) 0.1 ug/mL): 1.84 | NF-kB SEAP reporter activity [1, 3]: 1.26 | NF-kB SEAP reporter activity [1, 4]: 0.476 | NF-kB SEAP reporter activity [1, 5]: 1.03

CC(=O)c1c(C)c2cnc(Nc3ccc(N4CCNCC4)cn3)nc2n(C2CCCC2)c1=O.O=S(=O)(O)CCO
NF-kB SEAP reporter activity ([2]; library stock concentration (final ~1000-fold dilution): 10 mM water, agonist: Imiquimod (TLR7) […]): 0.674 | NF-kB SEAP reporter activity ([2]; library stock concentration (final ~1000-fold dilution): 10 mM water, agonist: MPLA (TLR4) […]): 1.09

CC(=O)c1c(C)c2cnc(Nc3ccc(N4CCNCC4)cn3)nc2n(C2CCCC2)c1=O.O=S(=O)(O)CCO (library stock concentration (final ~1000-fold dilution): 10 mM water)
NF-kB SEAP reporter activity ([1]; agonist: LPS (TLR4) 0.1 ug/mL): 1.71 | NF-kB SEAP reporter activity [1, 3]: 0.449 | NF-kB SEAP reporter activity [1, 4]: 0.752 | NF-kB SEAP reporter activity [1, 5]: 1.29

CCC(Nc1ncnc2[nH]cnc12)c1nc2cccc(F)c2c(=O)n1-c1ccccc1 (configuration not stated) (library stock concentration (final ~1000-fold dilution): 10 mM)
NF-kB SEAP reporter activity ([1]; agonist: LPS (TLR4) 0.1 ug/mL): 1.27 | NF-kB SEAP reporter activity [1, 3]: 1.08 | NF-kB SEAP reporter activity [1, 4]: 0.969 | NF-kB SEAP reporter activity [1, 5]: 0.843

CCC(Nc1ncnc2[nH]cnc12)c1nc2cccc(F)c2c(=O)n1-c1ccccc1 (configuration not stated)
NF-kB SEAP reporter activity [2, 6]: 0.75 | NF-kB SEAP reporter activity [2, 7]: 0.952

CC(NC(=O)c1ncnc(N)c1Cl)c1ncc(C(=O)Nc2cc(C(F)(F)F)c(Cl)cn2)s1 (configuration not stated)
NF-kB SEAP reporter activity [2, 6]: 0.623 | NF-kB SEAP reporter activity [2, 7]: 0.876

CC(NC(=O)c1ncnc(N)c1Cl)c1ncc(C(=O)Nc2cc(C(F)(F)F)c(Cl)cn2)s1 (configuration not stated) (library stock concentration (final ~1000-fold dilution): 10 mM)
NF-kB SEAP reporter activity ([1]; agonist: LPS (TLR4) 0.1 ug/mL): 0.632 | NF-kB SEAP reporter activity [1, 3]: 0.495 | NF-kB SEAP reporter activity [1, 4]: 0.383 | NF-kB SEAP reporter activity [1, 5]: 0.417

O=C1C(Cc2ccc(O)cc2)N2C(=O)CCN(C(=O)NCc3ccccc3)C2CN1Cc1cccc2ccccc12 (configuration not stated) (library stock concentration (final ~1000-fold dilution): 10 mM)
NF-kB SEAP reporter activity ([1]; agonist: LPS (TLR4) 0.1 ug/mL): 3.72 | NF-kB SEAP reporter activity [1, 3]: 1.08 | NF-kB SEAP reporter activity [1, 4]: 0.484 | NF-kB SEAP reporter activity [1, 5]: 0.63

O=C1C(Cc2ccc(O)cc2)N2C(=O)CCN(C(=O)NCc3ccccc3)C2CN1Cc1cccc2ccccc12 (configuration not stated)
NF-kB SEAP reporter activity [2, 6]: 1.45 | NF-kB SEAP reporter activity [2, 7]: 2.26

CNCCN1CCC(OCc2ccccc2)CC1.Cl.Cl
NF-kB SEAP reporter activity [2, 6]: 1.55 | NF-kB SEAP reporter activity [2, 7]: 0.921

CNCCN1CCC(OCc2ccccc2)CC1.Cl.Cl (library stock concentration (final ~1000-fold dilution): 10 mM)
NF-kB SEAP reporter activity ([1]; agonist: LPS (TLR4) 0.1 ug/mL): 1.03 | NF-kB SEAP reporter activity [1, 3]: 1.45 | NF-kB SEAP reporter activity [1, 4]: 0.877 | NF-kB SEAP reporter activity [1, 5]: 1.53
